Assay results from PubChem BioAssay (NCATS).
Inconclusive results are not listed. Active and inactive are the calls of the source. The call rests on the fitted dose curve; in most records, active means well fitted inhibition curve with a large enough effect; inconclusive means small, poorly fitted or top-dose-only effect; inactive means flat fitted curve, though single readings scatter.

Experiments:
Assay in all cases: qHTS profiling for inhibitors of Plasmodium falciparum proliferation (AID 504749); further: nearly all actives have a fitted effect of over 60% in size
Conditions in all cases: P. falciparum in erythrocytes, SYBR Green DNA, 72 h; series mostly up to 12.8 µM
[1] = tested on: 3D7
How it was run: (§1)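 Each compound contacts P. falciparum-infected red blood cells for 72 h at 37 C; lysis buffer (Tris, EDTA, saponin, Triton X, SYBR Green I) is added and fluorescence measured next morning; values normalized to controls.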

[2] = tested on: ATS189
How it was run: as §1

[3] = tested on: CP185
How it was run: as §1

[4] = tested on: CP191
How it was run: as §1

[5] = tested on: CP201
How it was run: as §1

[6] = tested on: CP217
How it was run: as §1

[7] = tested on: CP247
How it was run: as §1

[8] = tested on: CP250
How it was run: as §1

[9] = tested on: CP256
How it was run: as §1

[10] = tested on: CP269
How it was run: as §1

[11] = tested on: CP286
How it was run: as §1

[12] = tested on: CP291
How it was run: as §1

[13] = tested on: CP297
How it was run: as §1

[14] = tested on: CP315
How it was run: as §1

[15] = tested on: ECU
How it was run: as §1

[16] = tested on: ICS
How it was run: as §1

[17] = tested on: N140
How it was run: as §1

[18] = tested on: PC49
How it was run: as §1

[19] = tested on: SC27B
How it was run: as §1

[20] = tested on: TAB113
How it was run: as §1

Measured: Potency
Potency means the concentration at half of the fitted maximal effect.

COc1ccc(C[C@@](C)(N)C(=O)O)cc1OC
inactive: [1] | [2] | [3] | [4] | [5] | [6] | [7] | [8] | [9] | [10] | [11] | [12] | [13] | [14] | [15] | [16] | [17] | [18] | [19] | [20]

CC[C@](C)(CN(C)C)OC(=O)c1ccccc1
inactive: [1] | [2] | [3] | [4] | [5] | [6] | [7] | [8] | [9] | [10] | [11] | [12] | [13] | [14] | [15] | [16] | [17] | [18] | [19] | [20]

O=C(N/N=C\c1ccc([N+](=O)[O-])o1)c1ccc(O)cc1
active: [1] 1.58 µM | [2] 3.16 µM | [3] 2.24 µM | [4] 3.16 µM | [5] 5.73 µM | [6] 3.55 µM | [7] 2.82 µM | [8] 3.16 µM | [9] 3.55 µM | [10] 4.55 µM | [11] 2.51 µM | [12] 4.55 µM | [13] 3.22 µM | [14] 5.73 µM | [15] 1.78 µM | [16] 1.41 µM | [17] 3.16 µM | [18] 2.24 µM | [19] 3.55 µM | [20] 3.16 µM

CC1=C(C(=O)O)N2C(=O)[C@@H](NC(=O)[C@@H](N)c3ccc(O)cc3)[C@@H]2SC1
inactive: [1] | [2] | [3] | [4] | [5] | [6] | [7] | [8] | [9] | [10] | [11] | [12] | [13] | [14] | [15] | [16] | [17] | [18] | [19] | [20]

O[C@@](CCN1CCCC1)(c1ccccc1)C1CCCCC1
inactive: [1] | [2] | [3] | [4] | [6] | [8] | [9] | [10] | [11] | [12] | [13] | [14] | [15] | [19] | [20]

CO[C@H]1[C@H](O[C@H]2O[C@@H](C)[C@@H](O[C@@H]3C[C@](C)(O)[C@H](O)[C@H](C)O3)[C@@H](N(C)C)[C@@H]2O)[C@@H](CC=O)C[C@@H](C)[C@@H](O[C@H]2CC[C@H](N(C)C)[C@H](C)O2)/C=C\C=C/C[C@@H](C)OC(=O)C[C@H]1O
inactive: [1] | [2] | [4] | [5] | [7] | [8] | [14] | [15] | [17] | [18] | [19]

CN[C@H]1[C@H](O)[C@@H](O[C@@H]2[C@H](O)[C@@H](O[C@H]3OC(CN)=CC[C@H]3N)[C@@H](N)C[C@H]2N)OC[C@@]1(C)O
inactive: [1] | [2] | [3] | [4] | [5] | [6] | [7] | [8] | [9] | [10] | [11] | [12] | [13] | [14] | [15] | [16] | [17] | [18] | [19] | [20]

CCOC(=O)[C@H](CCc1ccccc1)N[C@@H](C)C(=O)N1[C@H](C(=O)O)C[C@H]2CCC[C@@H]21
inactive: [1] | [2] | [3] | [4] | [5] | [6] | [7] | [8] | [9] | [10] | [11] | [12] | [14] | [15] | [16] | [17] | [18] | [19] | [20]

C[C@H]1CS(=O)(=O)CCN1/N=C\c1ccc([N+](=O)[O-])o1
inactive: [1] | [2] | [3] | [4] | [5] | [6] | [7] | [8] | [9] | [10] | [11] | [12] | [13] | [14] | [15] | [16] | [17] | [18] | [19] | [20]

C[C@@H]1O[C@H](O[C@@H]2\C=C/C=C\C=C/C=C\C[C@H](C)OC(=O)/C=C\[C@H]3O[C@@H]3C[C@H](O)C[C@]3(O)C[C@@H](O)[C@@H](C(=O)O)[C@H](C2)O3)[C@@H](O)[C@H](N)[C@@H]1O (stereo in doubt)
inactive: [1] | [2] | [3] | [4] | [5] | [6] | [7] | [8] | [9] | [10] | [11] | [12] | [13] | [14] | [15] | [16] | [17] | [18] | [19] | [20]

Cn1nnnc1SCC1=C(C(=O)O)N2C(=O)[C@@H](NC(=O)[C@@H](O)c3ccccc3)[C@@H]2SC1
inactive: [1] | [2] | [3] | [4] | [5] | [6] | [7] | [8] | [9] | [10] | [11] | [13] | [14] | [15] | [16] | [17] | [18] | [19] | [20]

Cc1ccc2c(c1)c1c3n2CCN[C@H]3CCC1
inactive: [1] | [3] | [4] | [5] | [6] | [7] | [8] | [9] | [10] | [12] | [14] | [17] | [18] | [19] | [20]

NC[C@@H]1O[C@H](O[C@@H]2[C@H](O[C@@H]3O[C@H](CO)[C@@H](O)[C@@H]3O)[C@@H](O)[C@@H](N)C[C@H]2N)[C@@H](N)[C@H](O)[C@@H]1O
inactive: [1] | [2] | [3] | [4] | [5] | [6] | [7] | [8] | [9] | [10] | [11] | [12] | [13] | [14] | [15] | [16] | [17] | [18] | [19] | [20]

CC(C)(C)NC[C@@H](O)COc1ccccc1C1CCCC1
active: [2] 3.16 µM | [3] 3.16 µM | [6] 3.16 µM | [9] 3.98 µM | [10] 5.73 µM | [11] 3.55 µM | [12] 4.05 µM | [13] 7.21 µM | [15] 3.55 µM | [16] 1.41 µM | [17] 3.16 µM | [18] 2.24 µM | [19] 3.55 µM | [20] 3.98 µM

CC(C)(C)NC(=O)[C@@H]1CC[C@@H]2[C@@H]3CC[C@@H]4NC(=O)C=C[C@@]4(C)[C@H]3CC[C@]21C
inactive: [1] | [2] | [3] | [4] | [5] | [6] | [7] | [8] | [9] | [10] | [11] | [12] | [13] | [14] | [15] | [16] | [17] | [18] | [19] | [20]

C1CCN2C[C@@H]3C[C@@H](CN4CCCC[C@H]34)[C@H]2C1
inactive: [1] | [2] | [3] | [4] | [5] | [6] | [7] | [8] | [9] | [10] | [11] | [12] | [13] | [14] | [15] | [16] | [17] | [18] | [19] | [20]

Cc1ncc([N+](=O)[O-])n1C[C@H](O)CCl
inactive: [1] | [2] | [3] | [4] | [5] | [6] | [7] | [8] | [9] | [10] | [11] | [12] | [13] | [14] | [15] | [16] | [17] | [18] | [19] | [20]

Cc1onc(-c2ccccc2Cl)c1C(=O)N[C@H]1C(=O)N2[C@H]1SC(C)(C)[C@H]2C(=O)O
inactive: [1] | [2] | [3] | [4] | [5] | [6] | [7] | [8] | [9] | [10] | [11] | [12] | [13] | [14] | [15] | [16] | [17] | [18] | [19] | [20]

CC[C@H]1NC(=O)c2cc(S(N)(=O)=O)c(Cl)cc2N1
inactive: [1] | [2] | [3] | [4] | [5] | [6] | [7] | [8] | [9] | [10] | [11] | [12] | [13] | [14] | [15] | [16] | [17] | [18] | [19] | [20]

CC(=C(CCOP(=O)(O)O)SC(=O)c1ccccc1)N(C=O)Cc1cnc(C)nc1N
inactive: [1] | [2] | [3] | [4] | [5] | [6] | [7] | [8] | [9] | [10] | [11] | [12] | [13] | [14] | [15] | [16] | [17] | [18] | [19] | [20]

C=C1c2c(Cl)ccc(O)c2C(O)=C2C(=O)[C@@]3(O)C(O)=C(C(N)=O)C(=O)[C@@H](N(C)C)[C@@H]3[C@@H](O)[C@H]12
inactive: [3] | [4] | [5] | [7] | [8] | [9] | [10] | [12] | [13] | [14] | [17] | [18]

CC(=O)OCC(=O)[C@@]12OC(C)(C)O[C@@H]1C[C@H]1[C@H]3C[C@H](F)C4=CC(=O)C=C[C@@]4(C)[C@]3(F)[C@H](O)C[C@@]12C
inactive: [1] | [2] | [3] | [4] | [5] | [6] | [7] | [8] | [9] | [10] | [11] | [12] | [13] | [14] | [15] | [16] | [17] | [18] | [19] | [20]
